Test results: PubChem BioAssay AID1159580 (chemical genetic matrix, 2015)
Screen size: about 5,500 compounds; about 2,000 (36%) were called active. Another 18% or so got no clear call; they are omitted. Rule as the data show it: active = normalized growth mostly below about 0.91 (no sharp cut-off); inconclusive = no clear call, values can overlap the other calls; inactive = mostly above about 0.92. The list shows a part of the results.

Test: chemical genetic growth profiling, strain panel (AID 1159580);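 also: tested at 20 µM; growth read once vehicle control cultures reached saturation at 30 °C; 1 = growth at the plate median or of vehicle wells; lower values mean less growth of the strain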
Details: growth OD

Measured: normalized growth

NS(=O)(=O)c1cc(C2(O)NC(=O)c3ccccc32)ccc1Cl (stereo unspecified)
inactive: S. cerevisiae deletion strains, locus YJR075W, strain HOC1, hits give low values 1.03 | S. cerevisiae deletion strains, locus YKL009W, strain mrt4, hits give low values 1.01 | S. cerevisiae deletion strains, locus YKL068W, hits give low values 1.01 | S. cerevisiae deletion strains, locus YKL085W, strain MDH1 (second series), hits give low values 1.01 | S. cerevisiae deletion strains, locus YKL085W, strain MDH1, hits give low values 1.01 | S. cerevisiae deletion strains, locus YKL160W, strain elf1, hits give low values 0.991 | S. cerevisiae deletion strains, locus YKL190W, strain CNB1, hits give low values 1.01 | S. cerevisiae deletion strains, locus YKR001C, strain vps1, hits give low values 1.02 | S. cerevisiae deletion strains, locus YKR026C, strain gcn3, hits give low values 0.978 | S. cerevisiae deletion strains, locus YKR091W, strain srl3, hits give low values 0.987 | S. cerevisiae deletion strains, locus YLL001W, strain dnm1, hits give low values 0.972 | S. cerevisiae deletion strains, locus YLL026W, hits give low values 0.988 | S. cerevisiae deletion strains, locus YLL041C, strain sdh2, hits give low values 0.981 | S. cerevisiae deletion strains, locus YLR027C, strain aat2, hits give low values 0.994 | S. cerevisiae deletion strains, locus YLR039C, strain RIC1, hits give low values 1.01 | S. cerevisiae deletion strains, locus YLR058C, strain SHM2, hits give low values 1.03 | S. cerevisiae deletion strains, locus YLR102C, strain apc9, hits give low values 1.01 | S. cerevisiae deletion strains, locus YLR113W, strain HOG1, hits give low values 0.969 | S. cerevisiae deletion strains, locus YLR221C, strain rsa3, hits give low values 0.981 | S. cerevisiae deletion strains, locus YLR258W, strain gsy2, hits give low values 0.999 | S. cerevisiae deletion strains, locus YLR262C, strain YPT6 (second series), hits give low values 1.01 | S. cerevisiae deletion strains, locus YLR262C, strain YPT6, hits give low values 1.04 | S. cerevisiae deletion strains, locus YLR268W, strain sec22, hits give low values 1.03 | S. cerevisiae deletion strains, locus YLR320W, strain mms22, hits give low values 0.976 | S. cerevisiae deletion strains, locus YLR330W, strain CHS5, hits give low values 1.02 | S. cerevisiae deletion strains, locus YLR342W, strain FKS1 (second series), hits give low values 1.01 | S. cerevisiae deletion strains, locus YLR342W, strain FKS1, hits give low values 0.987 | S. cerevisiae deletion strains, locus YLR357W, strain rsc2, hits give low values 1 | S. cerevisiae deletion strains, locus YLR370C, strain arc18, hits give low values 0.986 | S. cerevisiae deletion strains, locus YLR371W, strain rom2, hits give low values 1.02 | S. cerevisiae deletion strains, locus YLR384C, strain iki3, hits give low values 0.987 | S. cerevisiae deletion strains, locus YLR418C, strain cdc73, hits give low values 1.03 | S. cerevisiae deletion strains, locus YML016C, strain PPZ1, hits give low values 1.01 | S. cerevisiae deletion strains, locus YML032C, strain rad52, hits give low values 1.02 | S. cerevisiae deletion strains, locus YML120C, strain ndi1, hits give low values 0.983 | S. cerevisiae deletion strains, locus YML124C, strain tub3, hits give low values 1.02 | S. cerevisiae deletion strains, locus YMR058W, strain fet3, hits give low values 1.01 | S. cerevisiae deletion strains, locus YMR078C, strain ctf18, hits give low values 1.02 | S. cerevisiae deletion strains, locus YMR125W, strain sto1, hits give low values 1.01 | S. cerevisiae deletion strains, locus YMR129W, hits give low values 0.985 | S. cerevisiae deletion strains, locus YMR205C, strain PFK2, hits give low values 0.99 | S. cerevisiae deletion strains, locus YMR223W, strain ubp8, hits give low values 1.02 | S. cerevisiae deletion strains, locus YMR231W, strain pep5, hits give low values 0.994 | S. cerevisiae deletion strains, locus YMR263W, strain SAP30, hits give low values 1.01 | S. cerevisiae deletion strains, locus YMR307W, strain GAS1, hits give low values 0.984 | S. cerevisiae deletion strains, locus YNL067W, strain RPL9B, hits give low values 1.02 | S. cerevisiae deletion strains, locus YNL071W, strain lat1, hits give low values 0.989 | S. cerevisiae deletion strains, locus YNL153C, strain GIM3, hits give low values 1.02 | S. cerevisiae deletion strains, locus YNL183C, strain NPR1, hits give low values 0.948 | S. cerevisiae deletion strains, locus YNL209W, strain ssb2, hits give low values 0.997 | S. cerevisiae deletion strains, locus YNL233W, strain BNI4, hits give low values 1.02 | S. cerevisiae deletion strains, locus YNL248C, strain rpa49, hits give low values 1.02 | S. cerevisiae deletion strains, locus YNL250W, strain rad50, hits give low values 0.992 | S. cerevisiae deletion strains, locus YNL271C, strain bni1, hits give low values 1.02 | S. cerevisiae deletion strains, locus YNL298W, strain CLA4, hits give low values 1.03 | S. cerevisiae deletion strains, locus YNL307C, strain MCK1, hits give low values 1.02 | S. cerevisiae deletion strains, locus YNL322C, strain KRE1 (second series), hits give low values 0.983 | S. cerevisiae deletion strains, locus YNL322C, strain KRE1, hits give low values 1 | S. cerevisiae deletion strains, locus YNR049C, strain mso1, hits give low values 0.997 | S. cerevisiae deletion strains, locus YNR052C, strain pop2, hits give low values 1.01 | S. cerevisiae deletion strains, locus YOL006C, strain TOP1, hits give low values 1.1 | S. cerevisiae deletion strains, locus YOL012C, strain htz1 1.12 | S. cerevisiae deletion strains, locus YOL147C, strain pex11, hits give low values 1.01 | S. cerevisiae deletion strains, locus YOR001W, strain rrp6, hits give low values 0.987 | S. cerevisiae deletion strains, locus YOR061W, strain CKA2, hits give low values 1.01 | S. cerevisiae deletion strains, locus YOR069W, strain VPS5, hits give low values 1.01 | S. cerevisiae deletion strains, locus YOR070C, strain gyp1, hits give low values 0.991 | S. cerevisiae deletion strains, locus YOR080W, strain dia2, hits give low values 0.976 | S. cerevisiae deletion strains, locus YOR083W, strain WHI5, hits give low values 0.98 | S. cerevisiae deletion strains, locus YOR106W, strain vam3, hits give low values 1.01 | S. cerevisiae deletion strains, locus YOR136W, strain idh2, hits give low values 1.03 | S. cerevisiae deletion strains, locus YOR144C, strain elg1, hits give low values 1.02 | S. cerevisiae deletion strains, locus YOR184W, strain ser1, hits give low values 1.03 | S. cerevisiae deletion strains, locus YOR231W, strain MKK1, hits give low values 0.976 | S. cerevisiae deletion strains, locus YOR265W, strain rbl2, hits give low values 0.993 | S. cerevisiae deletion strains, locus YOR270C, strain vph1, hits give low values 1.01 | S. cerevisiae deletion strains, locus YOR290C, strain snf2, hits give low values 0.986 | S. cerevisiae deletion strains, locus YOR316C, strain cot1, hits give low values 1.02 | S. cerevisiae deletion strains, locus YPL051W, strain arl3, hits give low values 0.981 | S. cerevisiae deletion strains, locus YPL055C, strain LGE1, hits give low values 1.02 | S. cerevisiae deletion strains, locus YPL078C, strain atp4, hits give low values 0.984 | S. cerevisiae deletion strains, locus YPL106C, strain sse1, hits give low values 0.948 | S. cerevisiae deletion strains, locus YPL240C, strain hsp82, hits give low values 0.99 | S. cerevisiae deletion strains, locus YPL241C, strain CIN2, hits give low values 1.01 | S. cerevisiae deletion strains, locus YPL256C, strain CLN2, hits give low values 0.96 | S. cerevisiae deletion strains, locus YPR119W, strain clb2, hits give low values 1.01 | S. cerevisiae deletion strains, locus YPR141C, strain kar3, hits give low values 1.03 | S. cerevisiae deletion strains, locus YPR163C, strain tif3, hits give low values 1.01 | S. cerevisiae deletion strains, locus YPR167C, strain met16, hits give low values 1.02 | S. cerevisiae deletion strains, strain wtn01, hits give low values 1.04 | S. cerevisiae strains, strain wild type, hits give low values 1.01
